Shown are actives, neighbours in structure and some others; about 6.2% of the full set was active somewhere.
S2 tox = reduces viability in counter-screen for ATXN expression inhibitors; S2 cells (HEK-293 line with an ATXN2-luciferase reporter) viability, CellTiter-Fluor protease fluorescence, 24 h; Potency, µM (top dose mostly 56.7 µM), actives largely listed as cytotoxic; hit rate 0.49% among 400,000; also: nearly all actives have a fitted effect of over 40% in size
KB-V1 MDR tox = kills drug-selected multidrug resistant KB-V1 cells | hit rate 3.4% among 400,000 | Potency, µM (top dose mostly 46.1 µM), actives largely listed as cytotoxic | KB-V1 MDR cells viability, CellTiter-Glo, 72 h; also: % is scaled to controls: 0 for no effect and ±100 for the full control effect; nearly all actives have a fitted effect of over 60% in size
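Luminescent ATP read-out (CellTiter-Glo, 10 min) measures survival of drug-selected KB-V1 MDR cells after 72 h, 37 degrees C compound exposure. Medium: phenol-red-free DMEM, 10% FBS. Values from fitted concentration-response curves.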
KB-3-1 cytotox = KB-3-1 parental cell cytotoxicity | AID 1347075 | hit rate 1.4% among 400,000 | Potency, µM (titrated, usually from 46.1 µM), hits mostly cytotoxic | KB-3-1 viability, CellTiter-Glo ATP luminescence, 72 h; also: % is scaled to controls: 0 for no effect and ±100 for the full control effect; nearly all actives have a fitted effect of over 60% in size
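Cells are dispensed, compounds pinned in, plates held at 37 °C for 72 h, then CellTiter-Glo is added and luminescence read after 10 minutes. Cell line: parental KB-3-1 in phenol-red-free DMEM, 10% FBS.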
HT1080NT lethal = kills 2HG-producing HT-1080-NT fibrosarcoma cells; Potency, µM (top dose mostly 46.1 µM), without a hit: at the top dose activity, negative = less viability, most hits filed as cytotoxic; HT-1080-NT fibrosarcoma viability, CellTiter-Glo ATP luminescence, 48 h; AID 686970; hit rate 1.6% among 360,000;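 also: NT is the 2HG producing partner of a matched IDH1 knockdown line; 0% = DMSO-treated cells and -100% = media-only wells without cells; nearly all actives have a fitted effect of over 55% in size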
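Compounds were tested in concentration-response format on HT-1080-NT cells for 48 hours at 37 degrees C. Cell viability came from CellTiter-Glo luminescence; curves were classified by r2, response magnitude and activity.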
HT1080 IDH1KD tx = HT-1080 IDH1 knockdown cell toxicity (counter line). HT-1080 IDH1 knockdown viability, ATP luminescence, 48 h. Potency, µM (titrated, usually from 46.1 µM), without a hit: at the highest dose activity, negative = toxicity, hits mostly cytotoxic. hit rate 2% among 360,000;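 also: 0% = DMSO wells and -100% = cell-free medium wells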
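IDH1KD HT-1080 cells, 750/well, RPMI + 5% FBS; compound pinned after 2 h settling; 48 h, 37 °C; CellTiter-Glo luminescence; % activity normalised to DMSO and no-cell wells; curves fitted, classed by r2 and efficacy.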
ATXN2 expr inh = reduces ATXN2 reporter expression in HEK-293 cells; hit rate 0.72% among 360,000; AID 1745845; HEK-293 ATXN2-luciferase reporter, luminescence, 24 h; Potency, µM (titrated, usually from 57 µM), without a hit: at the top dose activity change, negative = inhibition, usual class: inhibitors; also: % is scaled to controls: 0 for no effect and ±100 for the full control effect; nearly all actives have a fitted effect of over 55% in size
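ATXN2-luciferase reporter cells (luciferase flanked by upstream and downstream ATXN2 gene portions) were treated 24 h at 37 °C with compounds at up to 57 uM. SteadyGlo luminescence gave expression; GF-AFC fluorescence gave viability.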
* hit, by the source's call; i = inactive; ? = inconclusive; . = not tested or not shown; ! = repeats disagree; [ ] = remark or other dose. Calls follow the shape of the dose curve; as a rule, active = well fitted curve in the direction sought with a large enough effect; inconclusive = small, poorly fitted or top-dose-only effect, or another doubt; inactive = no such curve, though single readings can be large; an effect the other way counts as inactive or inconclusive. Potency is read from the fitted curve at half-maximal effect.

SMILES	S2 tox	KB-V1 MDR tox	KB-3-1 cytotox	HT1080NT lethal	HT1080 IDH1KD tx	ATXN2 expr inh
COc1ccc(NC(=O)C2Cc3c(-c4ccncc4)ccnc3O2)cc1OC (stereo not given)	i	i	i	0.3%	-9.6%	4.0%
O=C(Nc1cn(-c2ccccc2)nc1-c1ccc(F)cc1)c1ccccc1	i	16.4µM*	i	0.2%	0.7%	3.2%
Fc1c(F)c(F)c(/C=N/NC(=S)Nc2cccnc2)c(F)c1F	?	i	i	?	16.4µM*	?
CCS(=O)(=O)N1CCC(C(=O)N2CCc3ccccc3C2)CC1	i	13µM*	i	1.1%	0.5%	-5.6%
O=C(/C=C/c1ccc2c(c1)OCO2)NCCSCc1c(Cl)cccc1Cl	i	?	i	-10.6%	?	-16.9%
Cc1cc2c(cc1NS(=O)(=O)c1cccc(C#N)c1)n(C)c(=O)c(=O)n2C	i	i	i	.	.	13.8%
CC(C)Oc1ccc(S(=O)(=O)N2CCOCC2)cc1NC(=O)c1cccc(S(=O)(=O)N2CCCC2)c1	i	18.4µM*	i	-5.5%	-0.3%	-21.3%
Cc1ccc(C(=O)CSC2=C(C#N)C(c3ccco3)C3=C(CCCC3=O)N2)cc1 (stereo not given)	i	8.2µM*	?	5.01µM*	5.62µM*	16.0%
CCn1c(SCC(=O)Nc2nc(-c3ccc(C)cc3)cs2)nnc1-c1ccccc1O	i	i	?	?	?	-15.5%
Cc1cccc(OCc2nc(CC(=O)Nc3ccc(C)c(C)c3)cs2)c1	i	i	i	.	.	-2.4%
Cc1c(C(=O)OCCOC(C)C)[nH]c2c1C(=O)CC(c1ccco1)C2 (stereo not given)	?	0.461µM*	0.517µM*	0.411µM*	0.326µM*	-17.2%
CCN(CC)C(=O)[C@H]1C[C@H](CC(=O)NC/C=C(\C)CCC=C(C)C)C(=O)N2CCc3c([nH]c4ccc(Cl)cc34)[C@]12C	i	i	?	7.7%	1.0%	-3.4%
O=C(Nc1ncc(Cc2ccccc2Cl)s1)c1ccc(-c2cccc([N+](=O)[O-])c2)o1	i	i	i	-11.8%	-5.9%	.
CCOC(=O)N1CCC(Nc2c(OCC)c(=O)c2=O)CC1	i	?	i	0.6%	4.1%	-2.8%
CCc1cccc(C)c1NC(=O)Cn1ncc2c3ccccc3n(Cc3ccccc3)c2c1=O	i	i	i	.	.	0.2%
O=C(CSCc1nc2ccccc2[nH]1)N1CCN(c2cccc(Cl)c2)CC1	i	20.6µM*	?	-2.0%	-11.3%	-8.2%
Cc1cccc(NC(=S)/N=C(\N)Nc2nc(C)c3ccccc3n2)c1	?	?	?	-20.5%	-27.1%	-21.4%
CCCCCOc1ccc(C2SC(=O)NC2=O)cc1OCC (stereo not given)	i	.	.	.	.	14.4%
O=C1C=Cc2cccc3ccc(O)c1c23	i	?	?	?	?	7.08µM*
O=S(=O)(NCc1ccncc1)c1ccc(S(=O)(=O)NCC2CCCO2)cc1 (stereo not given)	i	i	23.1µM*	0.0%	9.2%	-20.7%
O=C(/C=C/c1ccc2c(c1)OCO2)Nc1nncs1	i	i	5.8µM*	?	1.03µM*	-22.5%
Cc1cc(C=O)cc(C)c1[N+](=O)[O-]	.	i	i	.	.	.
CCOC(=O)c1ccc(NC(=O)CC2Nc3cc(C)c(C)cc3NC2=O)cc1 (stereo not given)	?	i	i	.	.	?
COc1cc(OC)c(NC(=O)c2oc3ccc4c(c3c2C)C(=O)CC(C)(C)O4)cc1Cl	i	i	i	.	.	6.6%
Cc1ccc(-c2cn(-c3ccccc3)c(SCC(=O)NC3CCS(=O)(=O)C3)n2)cc1C (stereo not given)	i	3.66µM*	i	3.2%	2.7%	62.9%
SMILES	S2 tox	KB-V1 MDR tox	KB-3-1 cytotox	HT1080NT lethal	HT1080 IDH1KD tx	ATXN2 expr inh
CCn1c2c(c(=N)c3c1CCC3)CCCC2	i	?	11.6µM*	?	-19.4%	-8.9%
CC(C)Nc1cccnc1N1CCN(C(=O)c2cc3cc(NS(C)(=O)=O)ccc3[nH]2)CC1	i	.	.	.	.	5.0%
O=C(Nc1ccc(F)c(Cl)c1)C1CCN(c2ncccn2)CC1	?	i	i	.	.	-11.4%
CCn1c(SCC(=O)Nc2nc(-c3ccc(C)cc3)cs2)nnc1-c1ccccc1	i	2.59µM*	?	-28.9%	-22.7%	-11.8%
NC(=O)COc1ccccc1/C=C1/SC(=O)N(CC(=O)N2CCc3ccccc3C2)C1=O	i	14.6µM*	i	0.0%	-16.2%	-11.3%
CCCCCCc1cc2cc(C(=O)Nc3ccc(OC)cc3)c(=O)oc2cc1O	i	8.2µM*	8.2µM*	-9.5%	-18.7%	-22.4%
Cc1ccc(Sc2ccc(NC(=O)CCl)cc2)cc1C	?	?	?	-24.3%	-27.1%	31.6µM*
Cc1ccc[n+](CC(=O)Nc2ccc([N+](=O)[O-])cc2)c1	?	i	i	-13.6%	16.4µM*	.
O=Cc1c(Sc2ccccc2)nc2ccccn2c1=O	i	?	14.6µM*	?	?	23.8%
Cc1cc2nc(-c3ccc(SCC(=O)Nc4nccs4)nc3)[nH]c2cc1C	i	?	i	?	?	-8.2%
Cn1nnnc1SCCNCc1cc(Cl)ccc1OCc1ccccc1	i	5.17µM*	i	-5.9%	-0.5%	-12.2%
CCOc1ccc(N(CCC#N)S(=O)(=O)c2ccc(OC)cc2)cc1	i	20.6µM*	?	?	?	-21.6%
Cc1ccc(C(=O)N/N=C/c2ccc(-c3cccc(C(F)(F)F)c3)o2)cn1	i	8.2µM*	6.51µM*	?	2.06µM*	-27.1%
CCCc1nc(NCc2ccccn2)c2nnn(Cc3ccccc3F)c2n1	i	2.91µM*	?	4.5%	2.1%	-14.1%
Cc1ccc2nc(N)[nH]c(=O)c2c1Sc1ccncc1	i	.	.	.	.	12.6µM*
CCOc1cc(CNc2ccc(O)cc2)ccc1OCc1ccc(Cl)cc1Cl	i	?	i	-6.5%	-22.2%	-11.0%
